Measurements reported in PubChem BioAssay (NCATS).
Inconclusive results are not listed. A call without a number means that no potency is given here. A number with no mark means an inactive call. Active and inactive are the calls of the source. Unless noted, calls follow the shape of the full dose curve.

Columns and labels:
[1] = qHTS for Inhibitors of the Functional Ribonucleoprotein Complex (vRNP) of Lassa (LASV) Arenavirus: LASV Primary Screen - GLuc reporter signal (AID 1347082; calls by dose curve; tested in HEK293 reporter line; also: nearly all actives have a fitted effect of over 60% in size; as to activity change, negative = inhibition: series mostly up to about 57 µM)
[2] = qHTS for Inhibitors of the Functional Ribonucleoprotein Complex (vRNP) of Lassa (LASV) Arenavirus: Viability assay - alamar blue signal for LASV Primary Screen (AID 1347083; calls by dose curve; tested in HEK293 reporter line; also: nearly all actives have a fitted effect of over 80% in size; as to activity change, negative = reduced viability: series mostly up to about 57 µM)
[3] = qHTS for Inhibitors of the Functional Ribonucleoprotein Complex (vRNP) of Lymphocytic Choriomeningitis Arenaviruses (LCMV): Viability assay - alamar blue signal for LCMV Primary Screen (AID 1347085; calls by dose curve; tested in HEK293 reporter line; also: nearly all actives have a fitted effect of over 80% in size; as to activity change, negative = lower viability: series mostly up to about 57 µM)
[4] = target: Nucleoprotein (Lymphocytic choriomeningitis virus (strain Armstrong)) (UniProt P09992); assay: qHTS for Inhibitors of the Functional Ribonucleoprotein Complex (vRNP) of Lymphocytic Choriomeningitis Arenaviruses (LCMV): LCMV Primary Screen - GLuc reporter signal (AID 1347086); also: nearly all actives have a fitted effect of over 70% in size; as to activity change, negative = inhibition: series mostly up to about 57 µM
Potency is read from the fitted curve at half-maximal effect.

Nucleoprotein (Lymphocytic choriomeningitis virus (strain Armstrong)), sequence (P09992 whole entry, looked up): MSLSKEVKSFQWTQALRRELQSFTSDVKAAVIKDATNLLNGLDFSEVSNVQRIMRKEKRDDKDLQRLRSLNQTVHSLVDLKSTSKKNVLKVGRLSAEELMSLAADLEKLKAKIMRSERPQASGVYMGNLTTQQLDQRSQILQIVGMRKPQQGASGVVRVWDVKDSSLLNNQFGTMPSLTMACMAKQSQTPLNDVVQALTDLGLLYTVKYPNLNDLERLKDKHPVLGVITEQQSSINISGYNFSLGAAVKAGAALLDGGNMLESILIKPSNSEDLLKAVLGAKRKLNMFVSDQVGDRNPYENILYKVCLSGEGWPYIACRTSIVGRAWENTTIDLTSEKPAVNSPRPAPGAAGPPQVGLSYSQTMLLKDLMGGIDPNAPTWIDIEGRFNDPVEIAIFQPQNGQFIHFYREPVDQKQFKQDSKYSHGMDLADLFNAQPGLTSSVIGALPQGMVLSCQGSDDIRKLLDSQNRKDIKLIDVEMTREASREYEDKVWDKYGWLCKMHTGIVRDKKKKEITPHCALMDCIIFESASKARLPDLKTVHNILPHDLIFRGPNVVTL

Row | Compound | Potency [1] | Potency [2] | Potency [3] | Potency [4] | activity change, negative = inhibition [1] | activity change, negative = reduced viability [2] | activity change, negative = lower viability [3] | activity change, negative = inhibition [4]
1 | CCCCCCCCCCC(C)=O | inactive | inactive | inactive | inactive | – | – | – | –
2 | CC12CCC(=O)C=C1C(F)CC1C2C(O)CC2(C)C1CCC2(O)C(=O)CO (stereo not given) | inactive | inactive | inactive | inactive | – | – | – | –
3 | Cc1cnccn1 | inactive | inactive | inactive | inactive | – | – | – | –
4 | O=C(C=CC=Cc1ccc2c(c1)OCO2)N1CCCCC1 | inactive | inactive | inactive | inactive | – | – | – | –
5 | CCCCCCC(=O)OCC | inactive | inactive | inactive | inactive | – | – | – | –
6 | CC(C)C[C@H](NC(=O)c1cc2ccccc2s1)C(=O)N1CCN(C(=O)[C@H](CO)NS(=O)(=O)c2ccc(Cl)cc2Cl)CC1 | inactive | inactive | inactive | inactive | – | – | – | –
7 | C[C@@H]1CC[C@]2(C(=O)O[C@@H]3O[C@H](CO)[C@@H](O)[C@H](O)[C@H]3O)CC[C@]3(C)C(=CCC4[C@@]5(C)C[C@@H](O)[C@H](O)[C@@](C)(C(=O)O[C@@H]6[C@H](O)C[C@@]7(C)C(CC[C@]8(C)C7CC=C7[C@H]9[C@](C(=O)O[C@@H]%10O[C@H](CO)[C@@H](O)[C@H](O)[C@H]%10O)(CC[C@@H](C)[C@@]9(C)O)CC[C@]78C)[C@@]6(CO)C(=O)O)C5CC[C@]43C)[C@@H]2[C@]1(C)O (stereo not given in full) | inactive | inactive | inactive | inactive | – | – | – | –
8 | Cc1cc(=O)c2c(O)c(O)ccc2o1 | inactive | inactive | inactive | inactive | – | – | – | –
9 | COc1cc2c(O)c3c(c(-c4ccc5c(c4)OCO5)c2cc1OC)C(=O)OC3 | inactive | inactive | inactive | inactive | – | – | – | –
10 | CCC1(CC)C(=O)NC(=O)N(c2ccccc2)C1=O | inactive | inactive | inactive | inactive | – | – | – | –
11 | CCOC(=O)Cc1ccccc1 | inactive | inactive | inactive | inactive | – | – | – | –
12 | O=C(O)[C@H]1O[C@H](Oc2cc3oc(-c4ccccc4)cc(=O)c3c(O)c2O)[C@H](O)[C@@H](O)[C@H]1O | inactive | inactive | inactive | inactive | – | – | – | –
13 | CC(=O)OCCC(C)C | inactive | inactive | inactive | inactive | – | – | – | –
14 | CC[C@H](C)C(=O)N[C@H]1CCCN1C(=O)/C=C/c1ccccc1 | inactive | inactive | inactive | inactive | – | – | – | –
15 | COc1ccc(/C=C/C(=O)c2c(OC)cc(O)cc2OC)cc1 | inactive | inactive | inactive | inactive | – | – | – | –
16 | c1ccc2nc(-c3ccc4c(c3)OCO4)ccc2c1 | inactive | inactive | inactive | inactive | – | – | – | –
17 | C=C/C(=C/C(=O)C[C@H](C)C[C@@H](C)CC[C@H](O)[C@H](C)C(=O)C[C@@H](O)[C@H](C)[C@@H](C)OC(=O)C[C@@H](O)C1=C(C)C(=O)OC1=O)CC | – | – | – | – | -47.1% [at 11.5 µM] | -113% [at 11.5 µM] | -114% [at 11.5 µM] | -83.6% [at 11.5 µM]
18 | CC1=CC2=C(C=O)C(=O)C(C)(O)C(O)C2=CO1 (stereo not given) | inactive | inactive | inactive | inactive | – | – | – | –
19 | C=C(C)C1CCC(C)(O)CC1 (stereo not given) | inactive | inactive | inactive | inactive | – | – | – | –
20 | CC1C(=O)OC2CCN3CC=C(COC(=O)C(C)(O)C1(C)O)C23 (stereo not given) | inactive | inactive | inactive | inactive | – | – | – | –

Row | Compound | Potency [1] | Potency [2] | Potency [3] | Potency [4] | activity change, negative = inhibition [1] | activity change, negative = reduced viability [2] | activity change, negative = lower viability [3] | activity change, negative = inhibition [4]
21 | CC[C@H]1NC(=O)[C@@H](NC(=O)c2ncccc2O)[C@@H](C)OC(=O)[C@H](c2ccccc2)NC(=O)[C@@H]2CC(=O)CCN2C(=O)[C@H](Cc2ccccc2)N(C)C(=O)[C@@H]2CCCN2C1=O | inactive | inactive | inactive | inactive | – | – | – | –
22 | C=CC1CN2CCC1CC2C(O)c1ccnc2ccc(OC)cc12 (stereo not given) | inactive | inactive | inactive | inactive | – | – | – | –
23 | CC1=CC(=O)[C@H]2C[C@@H]1C2(C)C | inactive | inactive | inactive | inactive | – | – | – | –
24 | CCCC(=O)OC/C=C(\C)CCC=C(C)C | inactive | inactive | inactive | inactive | – | – | – | –
25 | CCCCCCCCCCCCCCCCCC(=O)NCC(COP(=O)([O-])OCC[N+](C)(C)C)OCC (stereo not given) | inactive | inactive | inactive | inactive | – | – | – | –
26 | CCOC(=O)CC(C)C | inactive | inactive | inactive | inactive | – | – | – | –
27 | COc1cc(-c2oc3cc(O)cc(O)c3c(=O)c2O[C@@H]2O[C@H](CO)[C@@H](O)[C@H](O)[C@H]2O)cc(OC)c1O | inactive | inactive | inactive | inactive | – | – | – | –
28 | COC(=O)Nc1ccc(C)c(NC(=O)OC)c1 | inactive | inactive | inactive | inactive | – | – | – | –
29 | Cn1c2ccccc2c(=O)c2c(O)cccc21 | inactive | inactive | inactive | inactive | – | – | – | –
30 | Cc1ccc(C(C)(C)O)cc1 | inactive | inactive | inactive | inactive | – | – | – | –
31 | O=C(/C=C/c1ccccc1)OCCc1ccccc1 | inactive | inactive | inactive | inactive | – | – | – | –
32 | COc1cc2c(cc1OC)[C@@H]1Cc3cc4c(cc3[C@H](C2)N1C)OCO4 | inactive | inactive | inactive | inactive | – | – | – | –
33 | O=C(O)/C=C/c1ccc2c(c1)OCO2 | inactive | inactive | inactive | inactive | – | – | – | –
34 | COC(=O)Cc1ccccc1 | inactive | inactive | inactive | inactive | – | – | – | –
35 | COc1cc(C(=O)O)ccc1O | inactive | inactive | inactive | inactive | – | – | – | –
36 | C=CCc1ccc(O)c(-c2cc(CC=C)ccc2O)c1 | inactive | inactive | inactive | inactive | – | – | – | –
37 | CCOC(=O)[C@H]1O[C@H]1C(=O)N[C@@H](CC(C)C)C(=O)NCCC(C)C | inactive | inactive | inactive | inactive | – | – | – | –
38 | COc1ccc2c(c1)c(=O)cc(-c1ccccc1)n2C | inactive | inactive | inactive | inactive | – | – | – | –
39 | CC(=O)/C=C/C1C(C)=CCCC1(C)C (stereo not given) | inactive | inactive | inactive | inactive | – | – | – | –
40 | COC1C(O)C(CO)OC1n1cnc2c(=O)[nH]c(N)nc21 (stereo not given) | inactive | inactive | inactive | inactive | – | – | – | –

Row | Compound | Potency [1] | Potency [2] | Potency [3] | Potency [4] | activity change, negative = inhibition [1] | activity change, negative = reduced viability [2] | activity change, negative = lower viability [3] | activity change, negative = inhibition [4]
41 | CCN1C[C@@]2(COC)CCC(OC)[C@]34C5C[C@]6(O)[C@@H](OC)C[C@](OC(C)=O)(C([C@H](OC)C23)[C@H]14)C5[C@H]6OC(=O)c1ccc(OC)cc1 (stereo not given in full) | inactive | inactive | inactive | inactive | – | – | – | –
42 | COc1c2c(cc(O)c1C(C)=O)OC(C)(C)C=C2 | inactive | inactive | inactive | inactive | – | – | – | –
43 | C[C@]12CCC(=O)C=C1CC[C@@H]1[C@H]2[C@@H](O)C[C@@]2(C)[C@H]1CC[C@]2(O)C(=O)CO | inactive | inactive | inactive | inactive | – | – | – | –
44 | COc1cc2c3c(c1OC)-c1cc(O)ccc1CC3NCC2 (stereo not given) | inactive | inactive | inactive | inactive | – | – | – | –
45 | CC1OC(OC2C(CO)OC(OCC3OC(OC(=O)[C@@]45CCC(C)(C)C[C@@H]4C4=CC[C@@H]6[C@@]7(C)CCC(OC8OCC(O)C(O)C8OC8OC(C)C(O)C(O)C8O)[C@@](C)(CO)C7CC[C@@]6(C)[C@]4(C)CC5)C(O)C(O)C3O)C(O)C2O)C(O)C(O)C1O (stereo not given in full) | inactive | inactive | inactive | inactive | – | – | – | –
46 | C/C=C(/C)C(=O)O[C@@H]([C@H](O)c1cc2ccc(=O)oc2cc1OC)C(C)(C)O[C@@H]1O[C@H](CO)[C@@H](O)[C@H](O)[C@H]1O | inactive | inactive | inactive | inactive | – | – | – | –
47 | C[C@H]1C[C@@H]2[C@@H]([C@@H](O)C[C@@]3(C)[C@H]2CC[C@]3(O)C(=O)CO)[C@@]2(C)C=CC(=O)C=C12 | inactive | inactive | inactive | inactive | – | – | – | –
48 | CC/C=C\C/C=C\C/C=C\C/C=C\C=C\C(O)CCCC(=O)O (stereo not given) | – | – | – | – | 1.12% [at 0.757 µM] | 9.64% [at 0.757 µM] | 6.07% [at 0.757 µM] | 1.64% [at 0.757 µM]
49 | COc1ccc2ccc(=O)oc2c1CC(=O)C(C)C | inactive | inactive | inactive | inactive | – | – | – | –
50 | COc1ccc(-c2coc3cc(O)ccc3c2=O)cc1OC | inactive | inactive | inactive | inactive | – | – | – | –
51 | COc1ccc(-c2coc3cc(OC)ccc3c2=O)cc1 | inactive | inactive | inactive | inactive | – | – | – | –
52 | O=c1cc(-c2ccccc2)oc2cc(O)ccc12 | inactive | inactive | inactive | inactive | – | – | – | –
53 | C[C@]12C=CC(=O)C=C1CC[C@@H]1[C@@H]2[C@@H](O)C[C@@]2(C)[C@@H]1CC[C@]2(O)C(=O)CO | inactive | inactive | inactive | inactive | – | – | – | –
54 | O=C(Nc1cc2cc[nH]c2cn1)c1ccccc1 | inactive | inactive | inactive | inactive | – | – | – | –
55 | N[C@H](C(=O)O)c1ccc(O)c(C(=O)O)c1 | inactive | inactive | inactive | inactive | – | – | – | –
56 | C[C@H](NCc1ccc2c(c1)nc(NC(=O)c1ccc(-c3cn[nH]c3)s1)n2CCc1ccccc1)C(C)(C)C | 10.9 µM (active) | 6.11 µM (active) | 12.2 µM (active) | 17.2 µM (active) | – | – | – | –
57 | C[C@@H](O)[C@H]1O[C@]2(C)CCC[C@H]1O2 | inactive | inactive | inactive | inactive | – | – | – | –
58 | Cc1cc(=O)oc2cc3c(cc12)OCO3 | inactive | inactive | inactive | inactive | – | – | – | –
59 | CC1CCC2C(C)C3C(CC4[C@@H]5CC=C6C[C@@H](O)CC[C@]6(C)C5CC[C@]34C)N2C1 (stereo not given in full) | inactive | inactive | inactive | inactive | – | – | – | –
60 | O=C1NC2C(=CC(O)C(O)C2O)c2cc3c(c(O)c21)OCO3 (stereo not given) | inactive | inactive | inactive | inactive | – | – | – | –
